The panel holds about 79,000 compounds, 15% with a hit somewhere; the sample as a whole holds those more often. Rule as the data show it: active = growth inhibition above about 70%; inactive = the rest.
Legend:
[1] = NCI Yeast Anticancer Drug Screen. Data for the rad50 strain (AID 155);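 also: 0% = growth of vehicle-only cultures of the same strain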; conditions: S. cerevisiae rad50 strain growth inhibition; at 50.0 µM; active compounds read high
How it was run: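 Relative growth inhibition (compound vs vehicle) was measured in yeast with a defined repair-gene alteration.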

[2] = NCI Yeast Anticancer Drug Screen. Data for the mec2-1 strain (AID 157); conditions: S. cerevisiae mec2-1 strain, at 50.0 µM, active compounds read high
How it was run: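 Growth inhibition is read against vehicle-treated controls after compound exposure of the mec2-1 yeast strain, which is defective in DNA damage repair or cell cycle control.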

[3] = NCI Yeast Anticancer Drug Screen. Data for the sgs1 mgt1 strain (AID 161);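 also: 0% = growth of cultures given vehicle only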; conditions: S. cerevisiae sgs1 mgt1 strain, at 50.0 µM, active compounds read high
How it was run: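 Growth of a repair-deficient yeast mutant was monitored after compound treatment and expressed as inhibition relative to vehicle-treated cultures.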

[4] = NCI Yeast Anticancer Drug Screen. Data for the cln2 rad14 strain (AID 165);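 also: 0% = growth equal to vehicle treated cultures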; conditions: S. cerevisiae cln2 rad14 strain, at 50.0 µM, active compounds read high
How it was run: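 Growth inhibition, relative to vehicle-treated controls, is the read-out. The test organism is a yeast strain with defined genetic alterations, cln2 rad14.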

[5] = NCI Yeast Anticancer Drug Screen. Data for the bub3 strain (AID 167); conditions: S. cerevisiae bub3 mutant strain, at 50.0 µM, active compounds read high
How it was run: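 Screening used yeast with an engineered genetic alteration affecting cell cycle control. Compound-exposed cultures were compared with vehicle cultures, and reduced growth was taken as inhibition.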

[6] = NCI Yeast Anticancer Drug Screen. Data for the mlh1 rad18 strain (AID 175); conditions: S. cerevisiae mlh1 rad18 strain growth inhibition; at 50.0 µM; active compounds read high
How it was run: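 Cells of a genetically altered yeast strain, deficient in DNA damage repair, were treated with compound. Their growth was then compared with that of vehicle-treated cultures to give inhibition.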

Measured: growth inhibition

C=Cc1c(Cl)cccc1Cl
inactive: [1] 0.25% | [2] -8.85% | [3] -5.55% | [4] 3.5% | [5] -18.6% | [6] -11.3%

COC(=O)/C(C)=C/C=C/C(OC)C(OC(N)=O)/C(C)=C/C(C)C(O)C(CC(C)CC1=C(N)C(=O)C=C(N)C1=O)OC (stereo unspecified)
inactive: [1] 9.4% | [2] 10.3% | [3] -6.8% | [4] 46.9% | [5] 5.9% | [6] -18%

COc1ccc(N=Cc2cc(OC)c(OC)c(OC)c2)cc1
inactive: [1] -12.4% | [2] -9.6% | [3] 1.5% | [4] -3.55% | [5] -12.9% | [6] 0.95%

Cn1c(=O)c2[nH]c(C3CCCCCC3)nc2n(C)c1=O
inactive: [1] 13.6% | [2] -9.7% | [3] -9.4% | [4] -4.1% | [5] 7.25% | [6] -1.8%

CCN(c1ccccc1)S(=O)(=O)c1ccc(Oc2ccccc2)c(N)c1
inactive: [1] 27.2% | [2] -18.9% | [3] 16.9% | [4] 12.5% | [5] 36.5% | [6] -10.8%

C(=N\c1nnc2ccccn12)/c1ccccc1
inactive: [1] 0.2% | [2] -6.8% | [3] -21.7% | [4] -9.6% | [5] -13.7% | [6] -28.3%

N/C(=N\N=C\c1ccccn1)NO
inactive: [1] 1.05% | [2] -12.6% | [3] -5.35% | [4] -6.95% | [5] -6.15% | [6] 0.7%

CC(=O)CC(O)(C(F)(F)Cl)C(F)(Cl)Cl (stereo unspecified)
inactive: [1] -35.5% | [2] -47.7% | [3] -42.8% | [4] 0.2% | [5] -30.1% | [6] -35.8%

CCCCCCCCCCC1OCC(CC)([N+](=O)[O-])CO1 (stereo unspecified)
inactive: [1] 10.2% | [2] -27.9% | [3] 18.3% | [4] -46.4% | [5] 9.25% | [6] -10.6%

CCCCSc1nc2c(=O)[nH][nH]c(=O)c2n1Cc1ccccc1
inactive: [1] 11.9% | [2] 3.45% | [3] 23.2% | [4] 14.7% | [5] -0.8% | [6] 1.5%

COC(=O)C1C(C(=O)OC)C(C(=O)OC)C1C(=O)OC (stereo unspecified)
inactive: [1] 1.6% | [2] -0.35% | [3] -0.45% | [4] 9.5% | [5] 1.4% | [6] 26.9%

COc1ccc(-c2cc(=O)c3c(O)cc(O)cc3o2)cc1Oc1ccc(-c2cc(=O)c3c(O)cc(O)cc3o2)cc1
inactive: [1] 15.6% | [2] -12.2% | [3] -12.3% | [4] 2.35% | [5] -3.7% | [6] 5.1%

CN(c1ccccc1Cl)S(=O)(=O)c1ccccc1[N+](=O)[O-]
inactive: [1] 5.15% | [2] -30.1% | [3] 31.2% | [4] -18% | [5] 38% | [6] 2.95%

CC(=O)Nc1ccc(C(O)/C(=N/N)c2nc3ccc(Cl)cc3[nH]c2=O)cc1 (stereo unspecified)
inactive: [1] 9.15% | [2] -8.9% | [3] -6% | [4] -1.1% | [5] 5.55% | [6] -26.9%

COC(=O)c1c2c(cc3c1CCC3)CCC2
inactive: [1] -21.1% | [2] -3.15% | [3] -31.8% | [4] 14.8% | [5] 32.9% | [6] -20.2%

COCOC(C)=O
inactive: [1] -9.1% | [2] -6.4% | [3] 3.7% | [4] 0.5% | [5] -12.4% | [6] 1.4%

CCc1cccc(Nc2ccccc2C(=O)O)c1
inactive: [1] 42% | [2] 25.2% | [3] 29.8% | [4] -26.6% | [5] -2.05% | [6] -2.2%

Cc1ccc(S(=O)(=O)N/N=C2\CCC3(C)C(=CCC4C3CCC3(C)C(C(C)CCCC(C)C)CCC43)C2(C)C)cc1 (stereo unspecified)
inactive: [1] 0.45% | [2] -1.2% | [3] -11.2% | [4] 2.75% | [5] -7.95% | [6] -0.1%

COc1ccc2c(c1)CCC1=C2CCC2=CC(=O)CC[C@@]21C
inactive: [1] 5.4% | [2] 16.6% | [3] 4.4% | [4] 2.5% | [5] 38% | [6] -12.1%

COc1ccc(C(=O)N2CCOCC2)cc1
inactive: [1] -8% | [2] -16.6% | [3] -0.9% | [4] 31.9% | [5] -3.05% | [6] -10.6%

SCCCCN1CCCCC1
inactive: [1] -17.2% | [2] -14.3% | [3] 5.4% | [4] -12.2% | [5] -4.45% | [6] -9.9%
